# Assay results taken from the supplement of paper PMC8728848.
# Only a selection was taken, and the strongest signals are over-represented in it overall.
# Experiments:
# Assay in all cases: glycan array binding signal (z-score within array); higher = stronger binding
# Conditions in all cases: glycan notation: IUPAC condensed, linker removed
# Fuc(a1-2)Gal = molecular target: Fuc(a1-2)Gal
# Method in brief: (§1)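 The binding signal is a Z-score computed within each array and averaged over linkers. Arrays of the same protein sequence at different concentrations or buffers were also averaged together. Data originate from 3228 arrays in the Consortium for Functional Glycomics database, kept only where the protein sequence was available.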
# Fuc(a1-2)Gal(b1-3)GalNAc = molecular target: Fuc(a1-2)Gal(b1-3)GalNAc
# Method in brief: as §1
# [1] = molecular target: Fuc(a1-2)Gal(b1-3)GlcNAc(b1-2)Man(a1-3)[Fuc(a1-2)Gal(b1-3)GlcNAc(b1-2)Man(a1-6)]Man(b1-4)GlcNAc(b1-4)[Fuc(a1-6)]GlcNAc
# Method in brief: as §1
# [2] = molecular target: Fuc(a1-2)Gal(b1-4)GlcNAc(b1-3)Gal(b1-4)GlcNAc(b1-3)Gal(b1-4)GlcNAc
# Method in brief: as §1
# [3] = molecular target: Fuc(a1-2)Gal(b1-4)GlcNAc(b1-3)[Fuc(a1-3)[Gal(b1-4)]GlcNAc(b1-6)]Gal(b1-4)Glc
# Method in brief: as §1
# [4] = molecular target: Fuc(a1-2)Gal(b1-4)[Fuc(a1-3)]GlcNAc(b1-3)[Neu5Ac(a2-6)Gal(b1-4)GlcNAc(b1-6)]Gal(b1-4)Glc
# Method in brief: as §1
# [5] = molecular target: Fuc(a1-2)[GalNAc(a1-3)]Gal(b1-4)Glc
# Method in brief: as §1
# [6] = molecular target: Fuc(a1-3)[Gal(b1-4)]GlcNAc(b1-3)Gal(b1-4)[Fuc(a1-3)]GlcNAc
# Method in brief: as §1
# [7] = molecular target: Gal(a1-3)Gal(b1-3)GlcNAc(b1-2)Man
# Method in brief: as §1
# Gal(b1-3)GlcNAc = molecular target: Gal(b1-3)GlcNAc
# Method in brief: as §1
# [8] = molecular target: Gal(b1-3)GlcNAc(b1-3)Gal(b1-4)GlcNAc
# Method in brief: as §1
# [9] = molecular target: Gal(b1-3)GlcNAc(b1-3)Gal(b1-4)[Fuc(a1-3)]GlcNAc
# Method in brief: as §1
# Gal(b1-4)GlcNAc(b1-2)Man = molecular target: Gal(b1-4)GlcNAc(b1-2)Man
# Method in brief: as §1
# [10] = molecular target: Gal(b1-4)GlcNAc(b1-2)Man(a1-3)[Man(a1-6)]Man(b1-4)GlcNAc(b1-4)GlcNAc
# Method in brief: as §1
# [11] = molecular target: Gal(b1-4)GlcNAc(b1-2)Man(a1-6)Man(b1-4)GlcNAc(b1-4)GlcNAc
# Method in brief: as §1
# [12] = molecular target: Gal(b1-4)GlcNAc(b1-3)Gal(b1-3)GalNAc
# Method in brief: as §1
# [13] = molecular target: Gal(b1-4)GlcNAc(b1-3)Gal(b1-4)GlcNAc(b1-3)Gal(b1-4)GlcNAc(b1-2)Man(a1-3)[Gal(b1-4)GlcNAc(b1-3)Gal(b1-4)GlcNAc(b1-3)Gal(b1-4)GlcNAc(b1-2)Man(a1-6)]Man(b1-4)GlcNAc(b1-4)[Fuc(a1-6)]GlcNAc
# Method in brief: as §1
# [14] = molecular target: Gal3S(b1-4)[Fuc(a1-3)]GlcNAc
# Method in brief: as §1
# Gal6S(b1-4)Glc = molecular target: Gal6S(b1-4)Glc
# Method in brief: as §1
# [15] = molecular target: GlcA3S(b1-3)Gal(b1-4)GlcNAc(b1-3)Gal(b1-4)Glc
# Method in brief: as §1
# [16] = molecular target: GlcNAc(b1-2)Man(a1-3)[GlcNAc(b1-4)][GlcNAc(b1-2)Man(a1-6)]Man(b1-4)GlcNAc(b1-4)[Fuc(a1-6)]GlcNAc
# Method in brief: as §1
# [17] = molecular target: GlcNAc(b1-2)[GlcNAc(b1-4)]Man(a1-3)[GlcNAc(b1-4)][GlcNAc(b1-2)[GlcNAc(b1-6)]Man(a1-6)]Man(b1-4)GlcNAc(b1-4)[Fuc(a1-6)]GlcNAc
# Method in brief: as §1
# [18] = molecular target: GlcNAc(b1-2)[GlcNAc(b1-6)]Man(a1-6)[GlcNAc(b1-2)Man(a1-3)]Man(b1-4)GlcNAc(b1-4)GlcNAc
# Method in brief: as §1
# GlcNAc(b1-3)Gal(b1-4)Glc = molecular target: GlcNAc(b1-3)Gal(b1-4)Glc
# Method in brief: as §1
# [19] = molecular target: GlcNAc(b1-3)Gal(b1-4)GlcNAc(b1-3)Gal(b1-4)GlcNAc(b1-2)[GlcNAc(b1-3)Gal(b1-4)GlcNAc(b1-3)Gal(b1-4)GlcNAc(b1-6)]Man(a1-6)[GlcNAc(b1-3)Gal(b1-4)GlcNAc(b1-3)Gal(b1-4)GlcNAc(b1-2)Man(a1-3)]Man(b1-4)GlcNAc(b1-4)[Fuc(a1-6)]GlcNAc
# Method in brief: as §1
# [20] = molecular target: GlcNAc(b1-3)Gal(b1-4)GlcNAc(b1-6)[Gal(b1-3)]GalNAc
# Method in brief: as §1
# [21] = molecular target: GlcNAc(b1-3)Gal(b1-4)GlcNAc(b1-6)[GlcNAc(b1-3)]Gal(b1-4)GlcNAc
# Method in brief: as §1
# GlcNAc(b1-3)Man = molecular target: GlcNAc(b1-3)Man
# Method in brief: as §1
# [22] = molecular target: GlcNAc(b1-3)[GlcNAc(b1-6)]Gal(b1-4)GlcNAc
# Method in brief: as §1
# Kdn(a2-3)Gal(b1-4)Glc = molecular target: Kdn(a2-3)Gal(b1-4)Glc
# Method in brief: as §1
# MurNAc(b1-4)GlcNAc = molecular target: MurNAc(b1-4)GlcNAc
# Method in brief: as §1
# [23] = molecular target: Neu5Ac(a2-3)Gal(b1-3)GalNAc(b1-4)[Neu5Ac(a2-3)]Gal(b1-4)Glc
# Method in brief: as §1
# [24] = molecular target: Neu5Ac(a2-3)Gal(b1-3)GalNAc(b1-4)[Neu5Ac(a2-8)Neu5Ac(a2-3)]Gal(b1-4)Glc
# Method in brief: as §1
# [25] = molecular target: Neu5Ac(a2-3)Gal(b1-3)GlcNAc(b1-2)Man
# Method in brief: as §1
# [26] = molecular target: Neu5Ac(a2-3)Gal(b1-3)[Fuc(a1-4)]GlcNAc
# Method in brief: as §1
# Neu5Ac(a2-3)Gal(b1-4)Glc = molecular target: Neu5Ac(a2-3)Gal(b1-4)Glc
# Method in brief: as §1
# [27] = molecular target: Neu5Ac(a2-3)Gal(b1-4)GlcNAc(b1-2)Man(a1-3)[Neu5Ac(a2-3)Gal(b1-4)GlcNAc(b1-2)Man(a1-6)]Man(b1-4)GlcNAc(b1-4)[Fuc(a1-6)]GlcNAc
# Method in brief: as §1
# [28] = molecular target: Neu5Ac(a2-3)Gal(b1-4)GlcNAc(b1-2)[Neu5Ac(a2-3)Gal(b1-4)GlcNAc(b1-4)]Man(a1-3)[GlcNAc(b1-4)][Neu5Ac(a2-3)Gal(b1-4)GlcNAc(b1-2)[Neu5Ac(a2-3)Gal(b1-4)GlcNAc(b1-6)]Man(a1-6)]Man(b1-4)GlcNAc(b1-4)GlcNAc
# Method in brief: as §1
# [29] = molecular target: Neu5Ac(a2-3)Gal(b1-4)GlcNAc(b1-2)[Neu5Ac(a2-3)Gal(b1-4)GlcNAc(b1-6)]Man(a1-6)[Neu5Ac(a2-3)Gal(b1-4)GlcNAc(b1-2)Man(a1-3)][GlcNAc(b1-4)]Man(b1-4)GlcNAc(b1-4)GlcNAc
# Method in brief: as §1
# [30] = molecular target: Neu5Ac(a2-3)Gal(b1-4)GlcNAc(b1-3)Gal(b1-4)GlcNAc(b1-3)[Neu5Ac(a2-3)Gal(b1-4)GlcNAc(b1-3)Gal(b1-4)GlcNAc(b1-6)]GalNAc
# Method in brief: as §1
# [31] = molecular target: Neu5Ac(a2-3)Gal(b1-4)GlcNAc(b1-3)GalNAc
# Method in brief: as §1
# [32] = molecular target: Neu5Ac(a2-3)Gal(b1-4)GlcNAc(b1-3)[Neu5Ac(a2-3)Gal(b1-4)GlcNAc(b1-6)]GalNAc
# Method in brief: as §1
# [33] = molecular target: Neu5Ac(a2-3)Gal(b1-4)[Fuc(a1-3)]GlcNAc(b1-3)GalNAc
# Method in brief: as §1
# [34] = molecular target: Neu5Ac(a2-6)Gal(b1-4)GlcNAc(b1-2)Man(a1-3)[Man(a1-6)]Man(b1-4)GlcNAc(b1-4)GlcNAc
# Method in brief: as §1
# [35] = molecular target: Neu5Ac(a2-6)Gal(b1-4)GlcNAc(b1-2)Man(a1-3)[Neu5Ac(a2-6)Gal(b1-4)GlcNAc(b1-2)Man(a1-6)]Man(b1-4)GlcNAc(b1-4)[Fuc(a1-6)]GlcNAc
# Method in brief: as §1
# [36] = molecular target: Neu5Ac(a2-6)Gal(b1-4)GlcNAc(b1-3)Gal(b1-4)GlcNAc(b1-2)Man(a1-3)[Neu5Ac(a2-6)Gal(b1-4)GlcNAc(b1-3)Gal(b1-4)GlcNAc(b1-2)Man(a1-6)]GalNAc
# Method in brief: as §1
# [37] = molecular target: Neu5Ac(a2-6)Gal(b1-4)GlcNAc(b1-3)Gal(b1-4)GlcNAc(b1-3)GalNAc
# Method in brief: as §1
# [38] = molecular target: Neu5Ac(a2-6)GalNAc(b1-4)GlcNAc
# Method in brief: as §1
# [39] = molecular target: Neu5Ac(a2-6)GlcNAc(b1-4)GlcNAc(b1-4)GlcNAc
# Method in brief: as §1
# [40] = molecular target: Neu5Ac(a2-8)Neu5Ac(a2-3)Gal(b1-3)GalNAc(b1-4)[Neu5Ac(a2-3)]Gal(b1-4)Glc
# Method in brief: as §1
# [41] = molecular target: Neu5Ac(a2-8)Neu5Ac(a2-3)Gal(b1-4)GlcNAc
# Method in brief: as §1
# [42] = molecular target: Neu5Ac(a2-8)Neu5Ac(a2-3)[Gal(b1-3)GalNAc(b1-4)]Gal(b1-4)Glc
# Method in brief: as §1
# [43] = molecular target: Neu5Ac9Ac(a2-3)Gal(b1-3)GlcNAc
# Method in brief: as §1
# Neu5Gc(a2-3)Gal(b1-4)Glc = molecular target: Neu5Gc(a2-3)Gal(b1-4)Glc
# Method in brief: as §1
binder,measurement,setting,value
LlpB (Pseudomonas fluorescens) (protein) MGSSHHHHHHSSGLVPRGSHMASSGFRIILFNSANNGTAILPPRNCLVAGQYLESPSKRYKLILEADGNLRLYDNGVPIWVADSSVPYTYVDNRPNTNLVTCFYMQGSAFLVDRVGSRTWATIGDWIDGAADRAYLQVQDDGNVVVVDGVPRWARFGFTPAALPNRGVFYPDHGTGPLPSFPVWSWTF,glycan array binding signal (z-score),Fuc(a1-2)Gal,-0.044
same,glycan array binding signal (z-score),Fuc(a1-2)Gal(b1-3)GalNAc,-0.631
same,glycan array binding signal (z-score),[1],-0.114
same,glycan array binding signal (z-score),[2],2.58
same,glycan array binding signal (z-score),[3],-0.33
same,glycan array binding signal (z-score),[4],0.032
same,glycan array binding signal (z-score),[5],-0.54
same,glycan array binding signal (z-score),[6],1.4
same,glycan array binding signal (z-score),[7],0.466
same,glycan array binding signal (z-score),Gal(b1-3)GlcNAc,0.344
same,glycan array binding signal (z-score),[8],0.129
same,glycan array binding signal (z-score),[9],0.523
same,glycan array binding signal (z-score),Gal(b1-4)GlcNAc(b1-2)Man,3.72
same,glycan array binding signal (z-score),[10],0.362
same,glycan array binding signal (z-score),[11],-0.158
same,glycan array binding signal (z-score),[12],-0.092
same,glycan array binding signal (z-score),[13],2.11
same,glycan array binding signal (z-score),[14],-1.03
same,glycan array binding signal (z-score),Gal6S(b1-4)Glc,-1.15
same,glycan array binding signal (z-score),[15],-1.73
same,glycan array binding signal (z-score),[16],1.22
same,glycan array binding signal (z-score),[17],-0.095
same,glycan array binding signal (z-score),[18],0.893
same,glycan array binding signal (z-score),GlcNAc(b1-3)Gal(b1-4)Glc,-0.719
same,glycan array binding signal (z-score),[19],0.375
same,glycan array binding signal (z-score),[20],1.38
same,glycan array binding signal (z-score),[21],-0.837
same,glycan array binding signal (z-score),GlcNAc(b1-3)Man,0.669
same,glycan array binding signal (z-score),[22],-0.461
same,glycan array binding signal (z-score),Kdn(a2-3)Gal(b1-4)Glc,3.03
same,glycan array binding signal (z-score),MurNAc(b1-4)GlcNAc,2.54
same,glycan array binding signal (z-score),[23],2.9
same,glycan array binding signal (z-score),[24],-1.93
same,glycan array binding signal (z-score),[25],2.63
same,glycan array binding signal (z-score),[26],2.3
same,glycan array binding signal (z-score),Neu5Ac(a2-3)Gal(b1-4)Glc,2.98
same,glycan array binding signal (z-score),[27],-0.332
same,glycan array binding signal (z-score),[28],1.21
same,glycan array binding signal (z-score),[29],-0.505
same,glycan array binding signal (z-score),[30],-0.12
same,glycan array binding signal (z-score),[31],-0.794
same,glycan array binding signal (z-score),[32],-0.411
same,glycan array binding signal (z-score),[33],0.993
same,glycan array binding signal (z-score),[34],2.88
same,glycan array binding signal (z-score),[35],3.58
same,glycan array binding signal (z-score),[36],2.6
same,glycan array binding signal (z-score),[37],-0.312
same,glycan array binding signal (z-score),[38],-0.182
same,glycan array binding signal (z-score),[39],2.47
same,glycan array binding signal (z-score),[40],2.81
same,glycan array binding signal (z-score),[41],-1.02
same,glycan array binding signal (z-score),[42],-1.03
same,glycan array binding signal (z-score),[43],-0.008
same,glycan array binding signal (z-score),Neu5Gc(a2-3)Gal(b1-4)Glc,0.956
